Shown are actives, neighbours in structure and some others; about 2.9% of the full set was active somewhere.
ATXN2 expr inh – Primary qHTS for Inhibitors of ATXN expression; Potency, µM (series often up to 57 µM), inactives show at the highest dose activity change, negative = inhibition, most hits filed as inhibitors; AID 1745845, 2022; HEK-293 ATXN2-luciferase reporter, luminescence, 24 h; 360,000 tested, 0.72% active; further: on the % scale 0 is the no-effect control and ±100 the full control effect; nearly all actives have a fitted effect of over 55% in size
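qHTS (up to 57 uM final) was run with 24 h compound exposure of reporter cells at 37 °C. Each well was multiplexed: SteadyGlo luminescence measured ATXN2-luciferase expression after a fluorogenic Gly-Phe-AFC viability readout (25 uM final).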
Nrf2 block – Nrf2 qHTS screen for inhibitors. A549 ARE-Fluc reporter, luciferase luminescence, 18-24 h. Potency, µM (top dose mostly 46 µM), for the others: at the top dose activity change, negative = inhibition, usual class: inhibitors. 360,000 tested, 2.1% active. AID 504444, 2011; further: on the % scale 0 is the no-effect control and ±100 the full control effect; nearly all actives have a fitted effect of over 60% in size
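Two sequential reads on A549 ARE_Fluc cells exposed to compound for 18-24 h: a CellTiter-Fluor fluorescence read for viability, then a luciferase luminescence read for Nrf2/ARE activity.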
A549 viability – Nrf2 qHTS screen for inhibitors: counterscreen for cytotoxicity; Potency, µM (doses to about 46 µM), for the others: at the highest dose activity change, negative = cytotoxicity, usual class: inhibitors; 390,000 tested, 0.16% active; AID 504648, 2011; A549 ARE-Fluc cells, CellTiter-Fluor viability, 18-24 h; further: on the % scale 0 is the no-effect control and ±100 the full control effect
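A549 ARE_Fluc cells in 5% FBS OPTI-MEM were exposed to compounds in concentration-response for 18-24 h at 37 deg C. Viability was read by CellTiter-Fluor fluorescence (Ex 405/Em 525) after 30 min, before the luciferase read.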
ATXN viability – Viability Counterscreen for Primary qHTS for Inhibitors of ATXN expression. S2 cells (HEK-293 line with an ATXN2-luciferase reporter) viability, CellTiter-Fluor protease fluorescence, 24 h. Potency, µM (series often up to 56.7 µM), most hits filed as cytotoxic. 400,000 tested, 0.49% active. AID 651635, 2014; further: nearly all actives have a fitted effect of over 40% in size
Nrf2 ARE act – qHTS of Nrf2 Activators; Potency, µM (series often up to 46.1 µM), inactives show at the top dose activation, actives largely listed as activators; 410,000 tested, 0.31% active; AREc32 ARE-luciferase reporter (MCF7-derived line), luminescence, 24 h; further: % of control where 0% means no effect; nearly all actives have a fitted effect of over 65% in size
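AREc32_Fluc, 1000 cells/well, OPTI-MEM + 5% FBS, o/n 37 deg C 5% CO2; 23 nL cpd by pin tool, 24 hr; Steady-Glo 30 min RT, luminescence.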
The depositor's hits bear a star; i = inactive; ? = inconclusive; / = no result shown. The call rests on the fitted dose curve; in most records, active means well fitted curve in the direction sought with a large enough effect; inconclusive means small, poorly fitted or top-dose-only effect, or another doubt; inactive means no such curve, though single readings can be large; an effect the other way counts as inactive or inconclusive. Potency means the concentration at half of the fitted maximal effect.

SMILES	ATXN2 expr inh	Nrf2 block	A549 viability	ATXN viability	Nrf2 ARE act
CCN1CCN(C(=O)C2CCN(S(=O)(=O)c3ccc4c(c3)NC(=O)C(C)S4)CC2)CC1 (stereo not drawn)	-5.0%	-2.0%	7.3%	i	-0.1%
CCOC(=O)c1c(-c2ccncc2)csc1N	0.8%	-19.8%	-0.5%	i	-0.9%
C=CCOC(=O)c1cc(-c2ccc(/C=C3\C(=O)NC(=O)C(C#N)=C3C)o2)ccc1Cl	2.1%	22.7%	0.9%	i	-0.3%
Cc1cc(C)n2nc(-c3ccc(Br)cc3)cc2n1	/	?	25.5%	i	2.24µM*
CC(=O)c1ccc(Nc2nc3ccccc3nc2NS(=O)(=O)c2cccs2)cc1	/	-0.4%	1.3%	i	0.0%
N=c1oc2ccccc2cc1C(=O)Nc1ccccc1	-17.9%	?	-12.8%	i	18.1%
CSc1nc(N)n2nc(-c3ccccc3)cc2n1	90.0%	?	0.4%	i	7.94µM*
COc1ccccc1NC(=S)NC(=O)/C=C/c1ccco1	3.8%	9.7%	11.0%	?	6.3%
CC(=O)N1CCN(C(=O)CCc2nc3ccccc3c(=O)[nH]2)CC1	-8.7%	/	-0.5%	i	0.1%
CCOC(=O)NC(=O)CSc1ccc2ccccc2n1	0.1%	9.3%	6.7%	i	-0.4%
O=C1C(F)=CC(COC(c2ccccc2)(c2ccccc2)c2ccccc2)OC1n1cc(F)c(=O)[nH]c1=O (stereo not drawn)	3.36µM*	?	-16.0%	2.99µM*	16.7%
COc1ccc(-n2c(C)cc(C(=O)COC(=O)c3ccc(O)cc3O)c2C)cc1	?	13µM*	?	i	-0.9%
O=C(NCCC1=CCCCC1)c1ccc(Cl)c(S(=O)(=O)N2CCOCC2)c1	-0.6%	?	5.5%	i	2.8%
COc1ccccc1NC(=O)Nc1ccc(Cl)c(S(=O)(=O)Nc2ccccc2OC)c1	-24.1%	?	-6.7%	i	-0.8%
Cc1cc(/N=C/C=C2\N(C)c3ccccc3C2(C)C)n(CCC#N)n1	?	?	14.6µM*	/	0.6%
COc1ccc(/C=C2\SC(=S)N(CCC(=O)N3CCCCC3)C2=O)cc1	-25.1%	-11.5%	3.9%	i	-1.5%
CSCC(=O)N1CCCC(N2CCN(c3cccc(C(F)(F)F)c3)CC2)C1 (stereo not drawn)	/	-3.6%	-8.9%	i	-0.3%
Cc1ccc(N2C(=O)CSC2c2c(F)cccc2Cl)cc1 (stereo not drawn)	-6.0%	-28.4%	-1.4%	i	0.0%
Cc1nc2c(O)c3c(c(O)c2nc1C)C1C=CC3CC1	28.2µM*	0.5%	7.6%	5.62µM*	-3.2%
C/C=C(\C)C(=O)NCCN1C2=NC[C@H](Cc3ccccc3)N2C[C@H]1Cc1ccc(O)cc1	-3.4%	2.2%	-2.0%	i	-0.2%
CCC(C)(C)C1CCc2[nH]nc(C(=O)NCCCNC(=O)OC(C)(C)C)c2C1 (stereo not drawn)	-23.2%	25.9µM*	-10.0%	i	-1.4%
N=c1ccn2c(n1)OC1C(O)C(CO)OC12 (stereo not drawn)	/	0.184µM*	-0.4%	?	-0.4%
Cc1ccc(Cl)cc1N1CCN(C(=O)CN(C2CCCCC2)S(C)(=O)=O)CC1	-24.0%	18.4µM*	-10.2%	i	-0.1%
Cc1ncc2c(c1CNS(=O)(=O)c1cccs1)CCN(C(=O)/C=C/c1ccc(F)cc1F)C2	/	/	/	i	/
Cc1ccccc1OCC(=O)N/N=C/c1ccc([N+](=O)[O-])o1	/	?	-16.9%	?	14.1%
CCOC(=O)N1CCN(C(=O)CCNS(=O)(=O)c2ccccc2)CC1	1.5%	5.1%	0.3%	i	-0.7%
C=CCNC1=C(Cl)C(=O)c2ccccc2C1=O	-35.7%	16.4µM*	?	i	?
c1ccc(C[n+]2cccc(-c3ccccc3)c2)cc1	-10.8%	18.4µM*	0.9%	i	0.4%

Source: PubChem
